# Test results: PubChem BioAssay
# Activity calls are given as the source filed them.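 Rule for the calls, unless noted: active = primary screen hit whose calcium fluorescence ratio, in both repeats, exceeds the weak agonist control mean by 3 SD; inactive = the rest.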
# System: TRPC4 (transient receptor potential cation channel C4 beta), mouse
# Experiment: positive allosteric modulators of mouse TRPC4, confirmation, cell-based, second round, Fluo-4, HEK293 TRPC4beta/mu-opioid, 1 µM (AID 2554;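 active = primary screen hit whose fluorescence ratio, in both repeats, exceeds the weak agonist control mean by 3 SD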)
# Details: DAMGO EC20, Fluo-4 calcium flux, at 1 µM
row,SMILES,outcome
1,CN(C)C(CNC(=O)c1oc2ccccc2c1CSc1ncn[nH]1)c1ccco1 (stereo not drawn),inactive
2,Cc1nn(-c2ccccc2)c(Cl)c1CN(C(=O)CCl)c1ccc(Cl)cc1,inactive
3,COc1ccccc1N1CCc2c(C)nc3c(OC)cccc3c21,inactive
4,Cc1cc(CN2CCCC(C(=O)Nc3ccc(-c4nc5ccccc5[nH]4)cc3)C2)n[nH]1 (stereo not drawn),inactive
5,CCCCNCC1C(Oc2ccc(Cl)cc2)C(=O)N1c1ccccc1C (stereo not drawn),inactive
6,O=C1COc2ccc(N3C(=O)C=CC3=O)cc2N1,inactive
7,Cc1nc2scc(-c3ccccc3)c2c(=O)n1N=C1C=CC(=O)C=C1,inactive
8,CCOC(=O)C1=NN(c2ccccc2C)C2=NC(C)=C(C(=O)OC)C(c3cccc(OC)c3)N12 (stereo not drawn),inactive
9,N/C(Cc1cccc2ccccc12)=N\OC(=O)c1cccs1,inactive
10,CCCSc1nc(N)nc(-c2cccs2)c1C#N,inactive
11,Cc1ccc(NC(=O)c2cc(N3C(=O)C=CC3=O)ccc2N2CCOCC2)cc1,inactive
12,Cc1ccc(NC(=O)CNc2ccccc2CN(C)C2CCCCC2)cc1,inactive
13,CC1(C)CC(NC(=O)c2cc(COc3cccc(C(F)(F)F)c3)on2)CCO1 (stereo not drawn),inactive
14,COc1ccc(C2=NN(C(=O)c3ccccc3)C(c3ccc(OC)c(OC)c3)C2)c(O)c1 (stereo not drawn),inactive
15,CCCn1nc([N+](=O)[O-])c(C(C#N)c2nc3ccccc3o2)c(Cl)c1=O (stereo not drawn),inactive
16,COc1ccc(C(CNc2ccc(C(F)(F)F)cn2)N(C)C)cc1OC (stereo not drawn),inactive
17,COc1cccc(C2=NN(C(=O)c3ccco3)C(c3ccco3)C2)c1 (stereo not drawn),inactive
18,c1ccc(Cn2c(NCc3ccco3)nc3ccccc32)cc1,inactive
19,CC(=O)c1ccc2c(c1)N(C)c1ccccc1S2,inactive
20,CCOC(=O)C1CCN(CC(O)COc2ccc(C(C)(C)C)cc2)CC1 (stereo not drawn),inactive

row,SMILES,outcome
1,CC(C)C1=Nc2cccc3cccc(c23)N1,inactive
2,Cc1cccc2nc(CSc3ccc(Cl)cc3)cn12,inactive
3,O=C(NC1CCCCC1)N1CCN(C(c2ccccc2)c2ccccc2)CC1,inactive
4,COc1cc(CNC2CCCC2)c(Br)cc1OCc1ccccc1,inactive
5,COc1ccc(Nc2cc(C)nc3ccc(OC)cc23)cc1,inactive
6,Cc1ccc(NC(=S)N(CCCN(C)C)Cc2cc3cc4c(cc3[nH]c2=O)OCO4)c(C)c1,inactive
7,COc1ccc(CN2CCN(Cc3ccc(C(F)(F)F)cc3)CC2)c(OC)c1,inactive
8,Cn1cc(CNCC2CCCO2)c(-c2ccc(Oc3ccccc3)cc2)n1 (stereo not drawn),inactive
9,CCCCCCCCCCCCOC(=O)C[N+](C)(C)C,inactive
10,CN(C)CCCN(C(=O)c1ccc(S(=O)(=O)N2CCCC2)cc1)c1nc2c(F)cc(F)cc2s1,inactive
11,C=C(c1ccc(O)cc1)c1ccc(O)cc1,inactive
12,C/C(N)=C(/C#N)C(=O)COC(=O)CC12CC3CC(CC(C3)C1)C2,inactive
13,Cc1cccc2cc(CN(CCCN(C)C)C(=S)NCCc3ccccc3)c(=O)[nH]c12,inactive
14,Nc1cc(C(F)(F)F)ccc1Nc1ccccc1,inactive
15,CCC(C)NC(C(=O)Nc1ccc(Cl)c([N+](=O)[O-])c1)c1ccccc1 (stereo not drawn),inactive
16,COCCn1c(SCc2cccc([N+](=O)[O-])c2)nc2ccccc2c1=O,inactive
17,O=C(Nc1cccc(Cl)c1)N1CCN2C(=O)c3ccccc3C12c1ccccc1 (stereo not drawn),inactive
18,CC(C)n1c(NCc2c[nH]c3ccccc23)nc2ccccc21,inactive
19,Cc1nn(-c2ccccc2)c2[nH]c(C(F)(F)F)cc(=O)c12,inactive

# System: TRPC4 beta (transient receptor potential cation channel C4), mouse
# Experiment: positive allosteric modulators of mouse TRPC4, confirmation, cell-based, Fluo-4, HEK293 TRPC4beta/mu-opioid (AID 2555)
# Details: DAMGO EC20, Fluo-4 calcium flux, at 10 µM
row,SMILES,outcome
1,CN(C)C(CNC(=O)c1oc2ccccc2c1CSc1ncn[nH]1)c1ccco1 (stereo not drawn),inactive
2,Cc1nn(-c2ccccc2)c(Cl)c1CN(C(=O)CCl)c1ccc(Cl)cc1,inactive
3,COc1ccccc1N1CCc2c(C)nc3c(OC)cccc3c21,inactive
4,Cc1cc(CN2CCCC(C(=O)Nc3ccc(-c4nc5ccccc5[nH]4)cc3)C2)n[nH]1 (stereo not drawn),inactive
5,CCCCNCC1C(Oc2ccc(Cl)cc2)C(=O)N1c1ccccc1C (stereo not drawn),inactive
6,O=C1COc2ccc(N3C(=O)C=CC3=O)cc2N1,inactive
7,Cc1nc2scc(-c3ccccc3)c2c(=O)n1N=C1C=CC(=O)C=C1,inactive
8,CCOC(=O)C1=NN(c2ccccc2C)C2=NC(C)=C(C(=O)OC)C(c3cccc(OC)c3)N12 (stereo not drawn),inactive
9,N/C(Cc1cccc2ccccc12)=N\OC(=O)c1cccs1,inactive
10,CCCSc1nc(N)nc(-c2cccs2)c1C#N,inactive
11,Cc1ccc(NC(=O)c2cc(N3C(=O)C=CC3=O)ccc2N2CCOCC2)cc1,inactive
12,Cc1ccc(NC(=O)CNc2ccccc2CN(C)C2CCCCC2)cc1,inactive
13,CC1(C)CC(NC(=O)c2cc(COc3cccc(C(F)(F)F)c3)on2)CCO1 (stereo not drawn),inactive
14,COc1ccc(C2=NN(C(=O)c3ccccc3)C(c3ccc(OC)c(OC)c3)C2)c(O)c1 (stereo not drawn),inactive
15,CCCn1nc([N+](=O)[O-])c(C(C#N)c2nc3ccccc3o2)c(Cl)c1=O (stereo not drawn),inactive
16,COc1ccc(C(CNc2ccc(C(F)(F)F)cn2)N(C)C)cc1OC (stereo not drawn),inactive
17,COc1cccc(C2=NN(C(=O)c3ccco3)C(c3ccco3)C2)c1 (stereo not drawn),inactive
18,c1ccc(Cn2c(NCc3ccco3)nc3ccccc32)cc1,inactive
19,CC(=O)c1ccc2c(c1)N(C)c1ccccc1S2,inactive
20,CCOC(=O)C1CCN(CC(O)COc2ccc(C(C)(C)C)cc2)CC1 (stereo not drawn),inactive

row,SMILES,outcome
1,CC(C)C1=Nc2cccc3cccc(c23)N1,inactive
2,Cc1cccc2nc(CSc3ccc(Cl)cc3)cn12,inactive
3,O=C(NC1CCCCC1)N1CCN(C(c2ccccc2)c2ccccc2)CC1,inactive
4,COc1cc(CNC2CCCC2)c(Br)cc1OCc1ccccc1,inactive
5,COc1ccc(Nc2cc(C)nc3ccc(OC)cc23)cc1,inactive
6,Cc1ccc(NC(=S)N(CCCN(C)C)Cc2cc3cc4c(cc3[nH]c2=O)OCO4)c(C)c1,inactive
7,COc1ccc(CN2CCN(Cc3ccc(C(F)(F)F)cc3)CC2)c(OC)c1,inactive
8,Cn1cc(CNCC2CCCO2)c(-c2ccc(Oc3ccccc3)cc2)n1 (stereo not drawn),inactive
9,CCCCCCCCCCCCOC(=O)C[N+](C)(C)C,inactive
10,CN(C)CCCN(C(=O)c1ccc(S(=O)(=O)N2CCCC2)cc1)c1nc2c(F)cc(F)cc2s1,inactive
11,C=C(c1ccc(O)cc1)c1ccc(O)cc1,inactive
12,C/C(N)=C(/C#N)C(=O)COC(=O)CC12CC3CC(CC(C3)C1)C2,inactive
13,Cc1cccc2cc(CN(CCCN(C)C)C(=S)NCCc3ccccc3)c(=O)[nH]c12,inactive
14,Nc1cc(C(F)(F)F)ccc1Nc1ccccc1,inactive
15,CCC(C)NC(C(=O)Nc1ccc(Cl)c([N+](=O)[O-])c1)c1ccccc1 (stereo not drawn),inactive
16,COCCn1c(SCc2cccc([N+](=O)[O-])c2)nc2ccccc2c1=O,inactive
17,O=C(Nc1cccc(Cl)c1)N1CCN2C(=O)c3ccccc3C12c1ccccc1 (stereo not drawn),inactive
18,CC(C)n1c(NCc2c[nH]c3ccccc23)nc2ccccc21,inactive
19,Cc1nn(-c2ccccc2)c2[nH]c(C(F)(F)F)cc(=O)c12,inactive
